Measured values as given in PubChem BioAssay.
“And” between values parts separate entries of the source, which are not always exact repeats. Identical values can stand only once. The source made the active and inactive calls.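 How the source made its calls, unless noted: active means thallium flux through the channel raised or lowered by more than 3 SD from vehicle-only wells, actives on both sides; inactive means the rest.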

Columns and labels:
[1] = liver-stage malaria parasite growth inhibition, primary screen, cell-based, HepG2, luciferase luminescence, HepG2 viability (AID 624349; in the data active means parasite load remaining mostly below about 12%, no sharp cut-off; inactive means mostly above about 10%;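 further: 100% = mean of DMSO negative control wells on the same plate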); conditions: P. berghei liver stage in HepG2, luciferase luminescence, concentration not given here; parasite load remaining: stronger effect = lower value; viability: measured here: HepG2 viability without parasites
[2] = Cy5 fluorescence interference with SSB-bound oligo, artefact control for HCV NS3 helicase inhibitor project, biochemical, NIH Clinical Collection, E. coli SSB (AID 743268; call rule not given here)
[3] = system: Hepatitis C virus NS3 helicase; assay: HCV NS3 helicase inhibitors, primary screen, biochemical, fluorescence polarization, NIH Clinical Collection (AID 743270; call rule not given here); conditions: NS3 helicase binding to Cy5-dT15 DNA, stronger effect = higher value, concentration not given here
[4] = molecular target: Single-stranded DNA-binding protein (Escherichia coli (strain K12)) (UniProt P0AGE0); assay: E. coli SSB displacement from DNA, counter-screen for HCV NS3 helicase inhibitor project, biochemical, fluorescence polarization, NIH Clinical Collection (AID 743271; in the data active means inhibition above about 28%); conditions: stronger effect = higher value, concentration not given here
[5] = fluorescence interference in NS3h assay format, artefact control for HCV NS3 helicase inhibitor project, biochemical, NIH Clinical Collection (AID 743272; call rule not given here;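 further: HCV NS3 helicase with a Cy5 labelled single stranded DNA probe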); conditions: fluorescence interference counterscreen, stronger effect = lower value
[6] = sensitizers of A549 cells to miR-34 induction, primary screen, imaging, A549 dox-inducible miR-34, nuclei and caspase counts (AID 1347080;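 active means compounds whose cell count with miR-34 switched on is under 0.7 times the count with it off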); conditions: A549 miR-34 inducible, Hoechst nuclei count, 48 h
[7] = viability rescue of complex I mutant cybrids, primary screen, cell-based, galactose medium, ATP luminescence (AID 1645843;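 active means z-score of at least 1.8 in each of two replicates, scored against plate mean and spread of sample wells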;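 further: positive z means more ATP and so rescue of galactose-driven cybrid death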); conditions: complex I mutant cybrid cells, 72 h, stronger effect = higher value
[8] = system: F380Y; assay: modulators of BK channel variants, profiling panel, selectivity assay, cell-based, U2OS BacMam, thallium flux, beta subunits (AID 1259406); conditions: at 30 µM;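 further: initial slope of Thallos dye fluorescence rise after thallium is added; log ratio against the mean of 0.3% DMSO vehicle wells on the same plate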
[9] = system: F380Y/beta1; assay: as above; conditions: at 30 µM
[10] = system: F380Y/beta2Delta; assay: as above; conditions: at 30 µM
[11] = system: F380Y/beta4; assay: as above; conditions: at 30 µM
[12] = molecular target: Calcium-activated potassium channel subunit alpha-1 (Homo sapiens) + Leucine-rich repeat-containing protein 26 (Homo sapiens) (UniProt Q12791+Q2I0M4); assay: as above; conditions: F380Y/Slo1WT/gamma1, at 30 µM
Calcium-activated potassium channel subunit alpha-1 (Homo sapiens) + Leucine-rich repeat-containing protein 26 (Homo sapiens), sequence (Q2I0M4 whole entry, looked up, one chain of several): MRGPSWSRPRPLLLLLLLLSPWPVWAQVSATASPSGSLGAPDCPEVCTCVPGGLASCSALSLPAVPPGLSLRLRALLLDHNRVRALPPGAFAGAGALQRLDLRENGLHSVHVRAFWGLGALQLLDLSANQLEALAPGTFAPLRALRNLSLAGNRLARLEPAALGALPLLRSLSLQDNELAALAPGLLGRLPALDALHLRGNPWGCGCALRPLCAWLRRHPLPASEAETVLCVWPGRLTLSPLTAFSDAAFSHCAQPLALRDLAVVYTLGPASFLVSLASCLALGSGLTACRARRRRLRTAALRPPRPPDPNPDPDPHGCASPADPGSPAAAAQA

[13] = system: R275C; assay: as above; conditions: at 30 µM
[14] = system: R275C/beta1; assay: as above; conditions: at 30 µM
[15] = system: R275C/beta2Delta; assay: as above; conditions: at 30 µM
[16] = system: R275C/beta4; assay: as above; conditions: at 30 µM
[17] = system: R275C/Slo1WT/beta2; assay: as above; conditions: at 30 µM
[18] = survival rescue of mitochondrial mutant cells in low glucose, primary screen, MELAS cybrids, Rieske KO mouse fibroblasts, CellTiter-Glo (AID 1508586;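 active means mean z-score across replicates of 1.96 or higher in either the MELAS or the Rieske mutant cell line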;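 further: z relative to plate mean and SD of compound and empty wells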)
[19] = modulation of C. elegans fzo-1 (AID 1259413; call rule not given here;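 further: fzo-1 mutant C. elegans worms in liquid wells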); conditions: C. elegans fzo-1 modulator screen, mean read-out; stronger effect = higher value
[20] = stronger effect = lower value, cell number ratio, induced over uninduced
[21] = measured here: relative caspase fold change +Dox/-Dox
[22] = measured here: total cells with miR-34 induction, stronger effect = lower value
[23] = measured here: total cells without miR-34 induction

O=C1N=C(O)CN1N=Cc1ccc(-c2ccc([N+](=O)[O-])cc2)o1
inactive: parasite load remaining [1] 10.7% | fluorescence ratio [2] 1.04 | inhibition [3] 0.45% | inhibition [4] 7.91% | fluorescence ratio [5] 0.97 | fold change [6, 20] 0.951 | z-score [7] -0.1 | log fold change Tl+ flux [8] 0.0284 | log fold change Tl+ flux [10] 0.0246 | log fold change Tl+ flux [11] -0.0396 | log fold change Tl+ flux [12] 0.0789 | log fold change Tl+ flux [13] 0.0615 | log fold change Tl+ flux [14] 0.0553 | log fold change Tl+ flux [15] 0.0141 | log fold change Tl+ flux [16] 0.0532 | log fold change Tl+ flux [17] 0.0367
active: log fold change Tl+ flux [9] 0.16
83.3%: viability [1]
7170: cell count [6, 22]
1.68: fold change [6, 21]
7540: cell count [6, 23]

Cc1cc(=O)oc2cc(NC(=O)C3CCC(=O)N3)ccc12 (stereo not drawn)
10900: cell count [6, 22]
11400: cell count [6, 23]
inactive: parasite load remaining [1] 62.4% | fluorescence ratio [2] 0.96 | inhibition [3] 1.36% | inhibition [4] 11.7% | fluorescence ratio [5] 0.91 | fold change [6, 20] 0.953 | z-score [7] -0.335 | log fold change Tl+ flux [8] -0.00455 | log fold change Tl+ flux [9] -0.0136 | log fold change Tl+ flux [10] -0.0131 | log fold change Tl+ flux [11] 0.0184 | log fold change Tl+ flux [12] -0.00524 | log fold change Tl+ flux [13] -0.000517 | log fold change Tl+ flux [14] 0.0432 | log fold change Tl+ flux [15] -0.00476 | log fold change Tl+ flux [16] -0.0203 | log fold change Tl+ flux [17] -0.0148
1.59: fold change [6, 21]
136%: viability [1]

CCN(CC)CCOc1ccc(C(=C(Cl)c2ccccc2)c2ccccc2)cc1
inactive: parasite load remaining [1] -4.11% | inhibition [3] -10.4% | inhibition [4] 0.29% | fluorescence ratio [5] 0.97 | fold change [6, 20] 1.09 and 0.932 | z-score ([18]; MELAS cybrid survival, CellTiter-Glo 48 h, stronger effect = higher value) -0.453 | z-score [7] -1.52 | log fold change Tl+ flux [8] 0.00267 | log fold change Tl+ flux [10] 0.0152 | log fold change Tl+ flux [11] -0.059 | log fold change Tl+ flux [13] 0.0156 | log fold change Tl+ flux [14] 0.0697 | log fold change Tl+ flux [15] -0.00533
2.63 and 0.76: fold change [6, 21]
4620 and 8110: cell count [6, 23]
5020 and 7560: cell count [6, 22]
active: fluorescence ratio [2] 0.76 | log fold change Tl+ flux [9] -0.533 | log fold change Tl+ flux [16] 0.493 | log fold change Tl+ flux [17] -0.157
3.72%: viability [1]
-0.778: z-score ([18]; Rieske KO mouse fibroblast survival, CellTiter-Glo 72 h)

CC12C=CC(=O)C=C1CC[C@@H]1[C@@H]2[C@@H](O)CC2(C)[C@H]1CC[C@]2(O)C(=O)CO (stereo partly drawn)
inactive: mean signal [19] 258

N[C@@H](C(=O)N[C@@H]1C(=O)N2C(C(=O)O)=C(CSc3cn[nH]n3)CS[C@H]12)c1ccc(O)cc1 (tested in a mixture with another compound)
inactive: parasite load remaining [1] 100% | fluorescence ratio [2] 1.06 | fluorescence ratio [5] 1.01 | log fold change Tl+ flux [8] 0.0279 | log fold change Tl+ flux [9] -0.0559 | log fold change Tl+ flux [10] 0.00568 | log fold change Tl+ flux [11] -0.0478 | log fold change Tl+ flux [12] 0.0418 | log fold change Tl+ flux [13] -0.0506 | log fold change Tl+ flux [14] 0.00628 | log fold change Tl+ flux [15] 0.0029 | log fold change Tl+ flux [16] -0.00667 | log fold change Tl+ flux [17] 0.00247
active: inhibition [3] 21.8% | inhibition [4] 56.1%
72.4%: viability [1]

C=CC1=C(C(=O)O)N2C(=O)[C@@H](NC(=O)C(=NOCC(=O)O)c3csc(N)n3)[C@H]2SC1
active: inhibition [3] 27.7% | inhibition [4] 94.9% | log fold change Tl+ flux [12] 0.111
69.9%: viability [1]
inactive: parasite load remaining [1] 68.9% | fluorescence ratio [2] 1.01 | fluorescence ratio [5] 0.95 | log fold change Tl+ flux [8] 0.0111 | log fold change Tl+ flux [9] -0.0102 | log fold change Tl+ flux [10] 0.02 | log fold change Tl+ flux [11] 0.0293 | log fold change Tl+ flux [13] -0.011 | log fold change Tl+ flux [14] -0.021 | log fold change Tl+ flux [15] 0.0194 | log fold change Tl+ flux [16] 0.0168 | log fold change Tl+ flux [17] 0.00126

CN(C)S(=O)(=O)c1ccc2c(c1)/C(=C\CCN1CCNCC1)c1ccccc1S2
10600: cell count [6, 23]
9850: cell count [6, 22]
1.35%: viability [1]
inactive: parasite load remaining [1] -2.22% | fluorescence ratio [2] 1.07 | inhibition [3] -0.45% | inhibition [4] 1.81% | fluorescence ratio [5] 0.96 | fold change [6, 20] 0.93 | z-score [7] -0.06 | log fold change Tl+ flux [8] -0.0239 | log fold change Tl+ flux [9] -0.0463 | log fold change Tl+ flux [10] -0.0723 | log fold change Tl+ flux [11] -0.0323 | log fold change Tl+ flux [12] -0.0624 | log fold change Tl+ flux [13] -0.0283 | log fold change Tl+ flux [14] 0.0522 | log fold change Tl+ flux [15] 0.019 | log fold change Tl+ flux [16] 0.0353 | log fold change Tl+ flux [17] 0.0468
1.32: fold change [6, 21]
